According to PubChem BioAssay:
Active and inactive are the calls of the source.

What was measured:
Albumin (Bos taurus) = Albumin (Bos taurus) (UniProt P02769); experiment: bovine serum albumin binders on microarray, profiling panel, artefact control for SMM control protein annotation, biochemical, small-molecule microarray, Alexa647 label, 635/667 nm fluorescence (AID 1118); conditions: BSA-A647 binding, fluorescence 635 nm, higher = more signal;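 further: score merges 667 nm emission intensity and signal-to-noise per printed compound spot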
Chain of Albumin (Bos taurus) (P02769 whole entry, looked up): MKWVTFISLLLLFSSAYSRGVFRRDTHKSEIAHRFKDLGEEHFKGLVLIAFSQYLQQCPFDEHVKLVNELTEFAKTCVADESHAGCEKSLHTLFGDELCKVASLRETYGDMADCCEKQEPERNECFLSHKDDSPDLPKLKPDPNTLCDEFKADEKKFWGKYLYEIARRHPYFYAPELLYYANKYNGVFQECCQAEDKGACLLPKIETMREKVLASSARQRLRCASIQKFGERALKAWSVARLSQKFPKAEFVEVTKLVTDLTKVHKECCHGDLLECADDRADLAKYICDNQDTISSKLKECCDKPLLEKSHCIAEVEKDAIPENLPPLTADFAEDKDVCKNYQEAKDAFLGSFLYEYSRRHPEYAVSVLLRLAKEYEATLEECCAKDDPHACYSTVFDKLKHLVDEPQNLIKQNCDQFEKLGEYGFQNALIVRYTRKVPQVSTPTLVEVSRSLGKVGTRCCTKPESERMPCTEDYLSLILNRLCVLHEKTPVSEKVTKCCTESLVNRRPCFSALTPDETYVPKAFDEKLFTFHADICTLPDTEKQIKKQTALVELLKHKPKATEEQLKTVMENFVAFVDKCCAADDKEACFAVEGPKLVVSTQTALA

[1] = small-molecule microarray binders of probe aXIP, primary screen, biochemical, NeuroSMM set, 635/667 nm fluorescence (AID 1119); conditions: higher = more signal, called active from +8 up or from −8 down;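 further: probe is the protein aXip251-270 applied at 1 µg/mL to compound-printed slides; binding of probe to printed compounds measured as 667 nm fluorescence plus signal to noise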
[2] = small-molecule binders of probe aNOTCH3, primary screen, biochemical, small-molecule microarray, 635/667 nm fluorescence (AID 1120); conditions: higher = more signal;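 further: probe is a biotin-tagged antibody raised against NOTCH3 rather than NOTCH3 protein; score merges spot fluorescence near 667 nm with spot signal to noise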
[3] = small-molecule binders of probe aNOTCH2, primary screen, biochemical, small-molecule microarray, 635/667 nm fluorescence (AID 1121); conditions: higher = more signal;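 further: score merges feature fluorescence read at 667 nm with its signal to noise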
[4] = target: Carbonic anhydrase 2 (Homo sapiens) (UniProt P00918); experiment: CAII small-molecule binders, profiling panel, biochemical, small-molecule microarray, Alexa647-labelled CAII (AID 1122); conditions: CAII-A647 binding fluorescence, higher = more signal
[5] = COS7 lysate on small-molecule microarray, probe aHis, 635 nm (AID 1123); conditions: COS7 cell lysate, fluorescence, higher = more signal;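 further: z-score combines 667nm fluorescence intensity with signal-to-noise per printed compound spot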
[6] = compound binding in COS7 lysate, probe aLAP1, primary screen, cell lysate, small-molecule microarray (AID 1124); conditions: probe aLAP1, fluorescence, higher = more signal;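 further: lysate comes from COS7 cells expressing LAP1 and is applied at 0.3 µg/mL; score merges spot fluorescence near 667 nm with signal-to-noise over triplicate slides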
Sam68 (KHDRBS1) = experiment: Sam68 small-molecule binders, primary screen, biochemical, small-molecule microarray, 635 nm fluorescence (AID 1125); conditions: small-molecule microarray binding, higher = more signal;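 further: score merges 667 nm channel intensity with signal to noise over triplicate slides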
[7] = test system: Chordin-like protein 2 (CHRDL2); experiment: CHRDL2 small-molecule binders, primary screen, biochemical, small-molecule microarray, 635 nm fluorescence (AID 1126); conditions: small-molecule microarray binding, fluorescence 635 nm; higher = more signal;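 further: printed compound slides probed with Chrdl2 protein at 4 µg/mL for 1 h at 4 C; score merges 667 nm emission intensity with signal to noise over three replicate slides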
[8] = target: Concanavalin-A (Canavalia ensiformis) (UniProt P02866); experiment: ConA small-molecule binders, primary screen, artefact control for SMM control protein annotation, biochemical, small-molecule microarray, Alexa647 label, 635 nm (AID 1127); conditions: ConA-A647 binding fluorescence, higher = more signal;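 further: z combines 667 nm emission intensity with signal-to-noise across three replicate slides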
Chain of Concanavalin-A (Canavalia ensiformis) (P02866 whole entry, looked up): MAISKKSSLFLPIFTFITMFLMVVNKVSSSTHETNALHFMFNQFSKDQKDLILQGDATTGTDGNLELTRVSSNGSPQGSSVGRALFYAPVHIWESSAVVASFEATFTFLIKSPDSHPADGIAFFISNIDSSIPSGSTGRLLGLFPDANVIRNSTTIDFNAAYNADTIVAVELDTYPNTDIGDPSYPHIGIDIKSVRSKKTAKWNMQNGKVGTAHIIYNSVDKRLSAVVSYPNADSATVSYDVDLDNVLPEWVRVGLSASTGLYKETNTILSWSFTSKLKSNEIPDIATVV

[9] = anti-His antibody binders, primary screen, artefact control for SMM control protein annotation, biochemical, small-molecule microarray, 635 nm fluorescence (AID 1128); conditions: anti-His Alexa647 antibody binding, higher = more signal;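 further: score merges feature fluorescence with signal-to-noise for each printed compound spot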
[10] = test system: Human papillomavirus type 1a E7 protein (residues 1-88); experiment: HPV1a E7 small-molecule binders, primary screen, biochemical, small-molecule microarray, residues 1-88, 635 nm (AID 1129); conditions: small-molecule microarray binding, fluorescence 635 nm; higher = more signal
[11] = target: Focal adhesion kinase 1 (Homo sapiens) (UniProt Q05397); experiment: small-molecule microarray binders of FAK, primary screen, biochemical, 635/667 nm fluorescence, BSA, DTT (AID 1130); conditions: PTK2 binding, 635 nm fluorescence, higher = more signal;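 further: composite of spot emission at 667 nm and signal to noise over triplicate slides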
Chain of Focal adhesion kinase 1 (Homo sapiens) (Q05397 whole entry, looked up): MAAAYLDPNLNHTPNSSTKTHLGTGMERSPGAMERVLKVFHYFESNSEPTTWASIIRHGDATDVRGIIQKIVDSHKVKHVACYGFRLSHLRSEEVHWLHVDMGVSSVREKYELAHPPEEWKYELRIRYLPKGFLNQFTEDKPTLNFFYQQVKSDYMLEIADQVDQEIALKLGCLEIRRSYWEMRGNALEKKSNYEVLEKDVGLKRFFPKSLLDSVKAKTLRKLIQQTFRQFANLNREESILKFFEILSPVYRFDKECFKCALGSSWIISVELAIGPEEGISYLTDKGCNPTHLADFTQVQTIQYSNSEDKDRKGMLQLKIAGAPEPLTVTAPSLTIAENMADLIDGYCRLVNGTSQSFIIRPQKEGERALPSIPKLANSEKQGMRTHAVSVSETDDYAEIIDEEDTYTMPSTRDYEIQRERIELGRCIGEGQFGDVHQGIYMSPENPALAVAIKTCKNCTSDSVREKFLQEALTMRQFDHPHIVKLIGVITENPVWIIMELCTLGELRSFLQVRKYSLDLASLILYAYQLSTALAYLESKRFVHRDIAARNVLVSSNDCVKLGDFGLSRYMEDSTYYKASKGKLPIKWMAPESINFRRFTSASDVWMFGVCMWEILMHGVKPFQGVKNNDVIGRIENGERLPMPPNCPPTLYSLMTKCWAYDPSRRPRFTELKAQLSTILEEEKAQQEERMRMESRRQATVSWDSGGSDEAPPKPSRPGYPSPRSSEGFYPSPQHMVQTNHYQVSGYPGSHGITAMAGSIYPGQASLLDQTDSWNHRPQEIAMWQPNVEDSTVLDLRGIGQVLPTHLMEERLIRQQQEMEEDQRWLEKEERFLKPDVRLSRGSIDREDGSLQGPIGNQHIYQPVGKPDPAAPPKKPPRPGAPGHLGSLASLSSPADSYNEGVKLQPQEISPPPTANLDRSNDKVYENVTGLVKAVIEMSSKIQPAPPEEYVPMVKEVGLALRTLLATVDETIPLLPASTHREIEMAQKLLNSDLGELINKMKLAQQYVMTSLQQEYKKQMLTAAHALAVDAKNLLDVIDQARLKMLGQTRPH

[12] = test system: Fibrinogen (Alexa647-labelled); experiment: fibrinogen binders on compound microarrays, profiling panel, artefact control for SMM control-protein annotation, biochemical, small-molecule microarray, 635/667 nm fluorescence (AID 1131); conditions: fibrinogen-A647 binding fluorescence, higher = more signal;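 further: z-score merges 667 nm fluorescence with per-spot signal-to-noise over triplicate slides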
[13] = target: Follistatin (Homo sapiens) (UniProt P19883); experiment: follistatin binders on small-molecule microarrays, primary screen, biochemical, small-molecule microarray, 635/667 nm fluorescence (AID 1132); conditions: FST binding, 635 nm fluorescence, higher = more signal
Chain of Follistatin (Homo sapiens) (P19883 whole entry, looked up): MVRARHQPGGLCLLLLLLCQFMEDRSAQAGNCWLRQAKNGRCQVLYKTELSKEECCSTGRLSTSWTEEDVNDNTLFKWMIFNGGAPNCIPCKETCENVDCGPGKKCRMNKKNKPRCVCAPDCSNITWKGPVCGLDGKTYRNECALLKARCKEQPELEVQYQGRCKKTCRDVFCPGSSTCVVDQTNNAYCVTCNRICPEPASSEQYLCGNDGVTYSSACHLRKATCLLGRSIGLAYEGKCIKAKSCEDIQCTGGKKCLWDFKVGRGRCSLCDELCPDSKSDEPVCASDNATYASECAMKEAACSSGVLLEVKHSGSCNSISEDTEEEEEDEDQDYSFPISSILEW

[14] = target: Fibroblast growth factor 2 (Homo sapiens) (UniProt P09038); experiment: FGF2 binders on small-molecule microarrays, primary screen, biochemical, small-molecule microarray, 635/667 nm fluorescence (AID 1133); conditions: small-molecule microarray binding, FGF2, fluorescence 635/667; higher = more signal
Chain of Fibroblast growth factor 2 (Homo sapiens) (P09038 whole entry, looked up): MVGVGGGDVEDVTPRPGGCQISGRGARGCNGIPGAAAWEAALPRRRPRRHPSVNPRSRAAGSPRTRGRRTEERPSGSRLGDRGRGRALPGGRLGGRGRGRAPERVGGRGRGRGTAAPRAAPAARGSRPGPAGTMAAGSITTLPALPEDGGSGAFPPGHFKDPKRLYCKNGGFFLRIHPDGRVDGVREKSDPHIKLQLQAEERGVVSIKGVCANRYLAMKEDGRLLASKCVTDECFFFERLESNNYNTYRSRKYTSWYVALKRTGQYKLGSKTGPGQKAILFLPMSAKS

[15] = mitochondrial membrane potential change in A549 cells, profiling panel, cell-based, JC-1 fluorescence, basal, 24 h, 100 nL (AID 1138); conditions: higher = more signal;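 further: A549 lung adenocarcinoma cells under basal conditions with no added stimulus; test concentration not given here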
Lefty1 = Lefty1 binders on small-molecule microarrays, primary screen, biochemical, small-molecule microarray, 635/667 nm fluorescence (AID 1139); conditions: small-molecule microarray binding, fluorescence 635/667; higher = more signal
[16] = test system: wheat germ agglutinin (Triticum aestivum), Alexa647-labelled; experiment: wheat germ agglutinin binders on compound microarrays, profiling panel, artefact control for SMM control-protein annotation, biochemical, small-molecule microarray, 635/667 nm fluorescence (AID 1140); conditions: WGA-A647 binding, 635 nm fluorescence, higher = more signal;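 further: score merges 667 nm feature emission with signal to noise over triplicate slides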
[17] = target: Luciferin 4-monooxygenase (Photinus pyralis) (UniProt P08659); experiment: firefly luciferase enzyme inhibitors, primary screen, biochemical, luminescence, purified enzyme, 2006 set (AID 1141); conditions: SteadyGlo luminescence, 30 min, higher = more signal, called active from +8 up or from −8 down;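 further: cell-free assay with purified firefly luciferase at 100 ng per well in PBS; test concentration not given here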
Chain of Luciferin 4-monooxygenase (Photinus pyralis) (P08659 whole entry, looked up): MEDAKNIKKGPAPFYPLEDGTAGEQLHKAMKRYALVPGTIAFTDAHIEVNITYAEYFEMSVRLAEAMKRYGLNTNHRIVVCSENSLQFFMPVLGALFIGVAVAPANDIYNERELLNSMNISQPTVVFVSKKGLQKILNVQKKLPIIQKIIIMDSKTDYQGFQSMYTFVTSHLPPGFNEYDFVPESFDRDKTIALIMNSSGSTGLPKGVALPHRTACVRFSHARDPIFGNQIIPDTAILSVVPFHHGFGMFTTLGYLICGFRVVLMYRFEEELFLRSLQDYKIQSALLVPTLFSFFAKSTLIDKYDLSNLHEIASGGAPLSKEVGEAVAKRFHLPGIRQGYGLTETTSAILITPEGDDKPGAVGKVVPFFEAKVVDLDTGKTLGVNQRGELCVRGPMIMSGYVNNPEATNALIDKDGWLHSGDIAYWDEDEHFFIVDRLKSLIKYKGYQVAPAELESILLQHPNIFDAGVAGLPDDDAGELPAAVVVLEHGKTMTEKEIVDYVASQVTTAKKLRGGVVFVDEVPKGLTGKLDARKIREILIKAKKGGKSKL

Structure (SMILES) | composite z-score (Albumin (Bos taurus)) | composite Z-score [1] | composite z-score [2] | composite z-score [3] | composite z-score [4] | composite z-score [5] | composite z-score [6] | composite z-score (Sam68 (KHDRBS1)) | composite z-score [7] | composite z-score [8] | composite z-score [9] | composite z-score [10] | composite z-score [11] | composite z-score [12] | composite z-score [13] | composite z-score [14] | z-score [15] | composite z-score (Lefty1) | composite z-score [16] | z-score [17]
COc1cccc([C@@H]2[C@@H](C)CC[C@H]3C(=O)N(C)[C@@H](C(C)C)C(=O)N23)c1 | -0.199 | 0.4 (inactive) | -0.0111 | -0.181 | -0.155 | 0.0706 | -0.343 | 0.346 | 0.466 | 0.416 | 0.381 | 0.694 | 1.24 | -0.0271 | 0.388 | 0.348 | 1.68 | 0.915 | 0.168 | -1.56 (inactive)
COC(=O)C[C@H]1O[C@]2(C(=O)N(Cc3ccccc3)c3ccc(I)cc32)[C@@H](C)[C@@H]1[Si](C)(C)c1ccc(OC)cc1 | 0.298 | 0.167 (inactive) | -0.185 | -0.0956 | -0.228 | -0.322 | -0.0227 | -0.879 | 0.0477 | -0.0276 | -0.421 | -0.807 | -0.172 | -0.774 | -0.274 | -0.222 | 0.0578 | -0.603 | 0.322 | 0.417 (inactive)
CCCC[C@@H]1C[C@H]1[C@@H](NC(=O)c1ccccc1)c1ccccc1C(F)(F)F | 1.01 | -0.814 (inactive) | 0.0493 | 0.0116 | 0.412 | 3.03 | 0.13 | 1.14 | 0.377 | 1.17 | 0.412 | 1.22 | 0.826 | 1.03 | 0.243 | -0.113 | 0.294 | -0.826 | 1.17 | 1.31 (inactive)
CCc1cccc(NC(=O)O[C@H]2[C@H](OC(=O)Nc3ccccc3)[C@@H](OC(=O)Nc3ccccc3)[C@@H](OC)O[C@@H]2CO)c1 | 0.819 | -0.477 (inactive) | 0.163 | -0.0527 | 0.806 | 2.69 | 0.421 | 1.29 | -0.061 | 1.14 | 0.51 | 1.29 | 0.497 | 0.978 | 1.4 | 0.786 | -1.47 | 0.937 | 0.966 | 0.846 (inactive)
CC[C@@H]1C=C(C(=O)O)[C@H](c2ccccc2)N1S(=O)(=O)c1ccc([N+](=O)[O-])cc1 | 0.938 | 0.0692 (inactive) | 0.0793 | -0.0983 | 0.514 | 2.43 | 0.612 | 1.04 | -0.812 | 0.942 | 1.34 | 1.24 | 0.783 | -0.368 | 0.221 | -0.715 | -0.506 | -0.177 | 1.01 | 0.631 (inactive)
COC(=O)C1=CC(c2ccc(CO)cc2)=CC(C2CC2)N(Cc2sc3ccccc3c2Cl)C=C1C(=O)OC (stereo not given) | 0.971 | 0.152 (inactive) | 0.3 | 0.101 | 0.866 | 2.78 | 0.58 | 1.31 | 0.185 | 1.16 | 3.42 | 1.19 | 1.46 | 0.896 | 0.851 | 0.3 | 2.04 | 0.573 | 1.49 | -1.55 (inactive)
CC(C)=C1C(=O)C(c2ccccc2)=C2CN3C(=O)N(CCc4ccccc4)C(=O)[C@]3(Cc3ccccc3)[C@H]21 | 0.0673 | 0.548 (inactive) | -0.0209 | 0.224 | 0.204 | 0.572 | -0.14 | -1.59 | -2.04 | -1.18 | 1.39 | -0.992 | 0.521 | -0.358 | -1.04 | -0.77 | 1.45 | -0.961 | -0.112 | 0.451 (inactive)
C=CCC(OC(C)=O)[C@@H]1[C@@H](N(Cc2ccc(-c3ccccc3)cc2)C(=O)c2ccc(C)cc2)c2cc(OCCCO)ccc2N1C(=O)c1ccc(-c2ccccc2)cc1 (stereo not given in full) | 0.101 | 0.451 (inactive) | -0.0933 | -0.0664 | -0.102 | 0.23 | 0.232 | -0.0015 | -0.0151 | -0.925 | -0.958 | 0.438 | 0.248 | -0.195 | 0.217 | 0.0217 | 2.98 | -0.166 | 0.258 | -1.81 (inactive)
CC(C)[C@H]1NC(=O)[C@@]23C(=O)N[C@@H](Cc4ccccc4)C2[C@H](C)[C@@]2(C)O[C@H]2C3/C=C/C/C=C\CNC(=O)[C@H](C)NC1=O (stereo not given in full) | -0.255 | -0.0247 (inactive) | -0.25 | -0.218 | 0.811 | -0.281 | -0.258 | -0.762 | -0.433 | -0.671 | 0.661 | -0.983 | -0.67 | -0.908 | -0.412 | 0.862 | -0.134 | -0.62 | -1.03 | -0.0632 (inactive)
CCCC=C(CCC)[C@@H](NC(=O)c1ccccc1)c1ccccc1 | -0.399 | 0.108 (inactive) | 0.0191 | -0.0633 | -0.247 | 0.341 | 0.139 | -0.452 | -0.768 | -0.604 | -0.697 | 0.3 | 1.04 | -0.602 | -0.536 | -0.846 | -1.52 | -0.614 | -0.677 | 0.0419 (inactive)
